Our source for the binding signal values is article PMC7862700, “An all-to-all approach to the identification of sequence-specific readers for epigenetic DNA modifications on cytosine”.

Holding throughout (test): DAPPL (digital affinity profiling via proximity ligation, sequencing); 10 mM Tris-HCl pH 7.5, 50 mM NaCl, 1 mM DTT, 4% glycerol, room temperature, 30 min; GST-TFs on glutathione beads, 16-mer random dsDNA library, 0.1% formaldehyde crosslink after washing; high values mean tight binding
The target of one assay is T1, FLI1 (Homo sapiens, UniProt Q01543 1-452).
T1 sequence: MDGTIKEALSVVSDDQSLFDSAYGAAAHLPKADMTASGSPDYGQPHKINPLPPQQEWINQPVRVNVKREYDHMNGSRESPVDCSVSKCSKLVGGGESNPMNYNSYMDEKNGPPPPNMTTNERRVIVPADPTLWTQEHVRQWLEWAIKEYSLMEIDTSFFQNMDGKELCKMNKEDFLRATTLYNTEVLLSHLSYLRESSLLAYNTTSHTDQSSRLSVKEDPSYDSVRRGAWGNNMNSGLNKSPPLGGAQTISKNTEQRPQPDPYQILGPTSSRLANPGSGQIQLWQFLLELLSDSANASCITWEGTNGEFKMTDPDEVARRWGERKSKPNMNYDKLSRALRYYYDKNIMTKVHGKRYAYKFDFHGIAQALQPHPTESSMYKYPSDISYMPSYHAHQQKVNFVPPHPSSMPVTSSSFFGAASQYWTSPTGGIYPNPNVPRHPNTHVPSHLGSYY
Conditions: protein: recombinant; tags: N-terminal GST; dsDNA, one strand shown. The method in brief: (§1)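 After expression in yeast as GST fusions, human transcription factors were bound to glutathione beads, DNA-barcoded and mixed with a tag-only sample. The pools were incubated with 200 nmole of a 16-mer random double-stranded DNA library in Tris/NaCl/DTT/glycerol buffer (30 min, room temperature), washed and crosslinked with 0.1% formaldehyde. Proximity ligation with BsaI/T4 ligase ran for 1 h at 37 °C, before PCR amplification and sequencing on an Illumina NextSeq500. Binding signal is a hexamer's read frequency for a factor divided by its frequency for the tag-only sample.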

The next assay has as its target T2, ELK1 (Homo sapiens, UniProt P19419 1-428).
T2 sequence: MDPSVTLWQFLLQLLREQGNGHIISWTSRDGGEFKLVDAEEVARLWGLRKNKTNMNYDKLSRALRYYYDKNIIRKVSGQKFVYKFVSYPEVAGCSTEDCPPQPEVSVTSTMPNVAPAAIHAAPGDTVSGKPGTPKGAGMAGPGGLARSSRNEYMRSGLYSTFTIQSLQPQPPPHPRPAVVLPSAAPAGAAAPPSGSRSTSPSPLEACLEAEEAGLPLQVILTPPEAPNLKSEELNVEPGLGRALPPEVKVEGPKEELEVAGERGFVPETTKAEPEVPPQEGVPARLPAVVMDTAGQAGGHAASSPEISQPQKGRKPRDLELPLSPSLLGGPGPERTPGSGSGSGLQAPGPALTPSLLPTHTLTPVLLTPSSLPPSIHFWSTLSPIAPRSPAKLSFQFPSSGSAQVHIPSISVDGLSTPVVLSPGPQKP
Conditions: protein: recombinant; tags: N-terminal GST; dsDNA, one strand shown. A digest of the protocol:
as §1

The target of another assay is T3, GABPA (Homo sapiens, UniProt Q06546 1-454).
T3 sequence: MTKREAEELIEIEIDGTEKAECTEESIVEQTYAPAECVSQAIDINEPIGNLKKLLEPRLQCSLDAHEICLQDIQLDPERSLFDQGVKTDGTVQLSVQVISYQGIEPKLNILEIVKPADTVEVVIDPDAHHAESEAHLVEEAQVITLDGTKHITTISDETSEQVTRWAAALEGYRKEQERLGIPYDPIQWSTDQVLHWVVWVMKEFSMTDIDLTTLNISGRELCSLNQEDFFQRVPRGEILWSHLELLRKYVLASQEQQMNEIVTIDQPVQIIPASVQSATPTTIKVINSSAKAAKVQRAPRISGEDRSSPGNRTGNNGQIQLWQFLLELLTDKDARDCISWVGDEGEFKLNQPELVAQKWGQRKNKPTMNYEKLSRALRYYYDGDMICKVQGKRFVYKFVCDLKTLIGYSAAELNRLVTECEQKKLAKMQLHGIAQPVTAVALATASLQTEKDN
Conditions: protein: recombinant; tags: N-terminal GST; dsDNA, one strand shown. The method in brief:
as §1

For another assay, the target named is T4, ERG (Homo sapiens, UniProt P11308 1-479).
T4 sequence: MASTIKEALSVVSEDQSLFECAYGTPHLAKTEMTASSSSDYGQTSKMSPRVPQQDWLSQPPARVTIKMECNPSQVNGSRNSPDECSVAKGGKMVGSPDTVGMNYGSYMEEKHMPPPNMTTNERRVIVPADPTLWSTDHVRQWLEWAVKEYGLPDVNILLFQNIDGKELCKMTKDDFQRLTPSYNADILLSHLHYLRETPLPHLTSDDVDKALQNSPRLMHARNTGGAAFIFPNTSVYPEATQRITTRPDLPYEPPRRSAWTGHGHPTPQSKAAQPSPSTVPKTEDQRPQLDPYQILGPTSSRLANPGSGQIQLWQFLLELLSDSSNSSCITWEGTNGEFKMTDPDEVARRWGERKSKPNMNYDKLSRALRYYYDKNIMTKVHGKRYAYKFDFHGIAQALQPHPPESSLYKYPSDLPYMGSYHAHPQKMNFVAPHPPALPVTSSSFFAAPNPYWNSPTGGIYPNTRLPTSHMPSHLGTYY
Conditions: protein: recombinant; tags: N-terminal GST; dsDNA, one strand shown. A digest of the protocol: as §1

The next assay addresses ELF1 (Homo sapiens, UniProt P32519 1-619). Conditions: protein: recombinant; tags: N-terminal GST; dsDNA, one strand shown. The method in brief:
as §1

The target in another assay is T5, EHF (Homo sapiens, UniProt Q9NZC4 1-300).
T5 sequence: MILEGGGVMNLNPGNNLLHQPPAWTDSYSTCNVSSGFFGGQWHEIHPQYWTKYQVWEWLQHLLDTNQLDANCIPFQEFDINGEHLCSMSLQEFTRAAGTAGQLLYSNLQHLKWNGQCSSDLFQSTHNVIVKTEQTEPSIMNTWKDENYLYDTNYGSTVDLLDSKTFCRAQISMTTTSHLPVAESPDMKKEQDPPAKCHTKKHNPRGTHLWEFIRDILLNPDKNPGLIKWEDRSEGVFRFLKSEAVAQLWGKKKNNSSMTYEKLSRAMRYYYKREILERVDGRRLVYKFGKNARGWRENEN
The settings on record: protein: recombinant; tags: N-terminal GST; dsDNA, one strand shown. The method in brief:
as §1

The target of another assay is SPI1 (Homo sapiens, UniProt P17947 1-270). The settings on record: protein: recombinant; tags: N-terminal GST; dsDNA, one strand shown. A digest of the protocol:
as §1

In the next assay the target is SPIB (Homo sapiens, UniProt Q01892 1-262). Conditions: protein: recombinant; tags: N-terminal GST; dsDNA, one strand shown. The method in brief:
as §1

A further assay concerns the target T6, ELK3 (Homo sapiens, UniProt P41970 1-407).
T6 sequence: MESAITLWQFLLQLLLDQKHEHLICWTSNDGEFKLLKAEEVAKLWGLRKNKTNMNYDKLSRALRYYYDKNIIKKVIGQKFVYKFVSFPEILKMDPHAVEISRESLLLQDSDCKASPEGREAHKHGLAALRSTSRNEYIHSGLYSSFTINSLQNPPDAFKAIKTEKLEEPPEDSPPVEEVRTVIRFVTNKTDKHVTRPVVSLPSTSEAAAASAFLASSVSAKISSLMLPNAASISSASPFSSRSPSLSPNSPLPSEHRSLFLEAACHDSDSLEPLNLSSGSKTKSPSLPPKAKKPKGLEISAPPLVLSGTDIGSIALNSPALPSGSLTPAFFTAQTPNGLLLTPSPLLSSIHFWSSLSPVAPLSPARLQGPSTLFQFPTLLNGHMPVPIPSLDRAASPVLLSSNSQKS
Conditions: protein: recombinant; tags: N-terminal GST; dsDNA, one strand shown. The method in brief:
as §1

The target in the next assay is T7, FEV (Homo sapiens, UniProt Q99581 1-238).
T7 sequence: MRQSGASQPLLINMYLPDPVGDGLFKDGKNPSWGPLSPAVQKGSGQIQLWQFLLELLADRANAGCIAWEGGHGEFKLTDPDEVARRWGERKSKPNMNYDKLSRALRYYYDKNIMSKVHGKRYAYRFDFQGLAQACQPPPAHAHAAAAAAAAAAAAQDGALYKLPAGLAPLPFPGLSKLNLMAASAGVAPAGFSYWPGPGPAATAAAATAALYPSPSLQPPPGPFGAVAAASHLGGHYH
Conditions: protein: recombinant; tags: N-terminal GST; dsDNA, one strand shown. The method in brief:
as §1

Another assay concerns the target ETV5 (Homo sapiens, UniProt P41161 1-510). The settings on record: protein: recombinant; tags: N-terminal GST; dsDNA, one strand shown. The method in brief:
as §1

Another assay has as its target HSF1 (Homo sapiens, UniProt Q00613 1-529). The settings on record: protein: recombinant; tags: N-terminal GST; chain copies: 3; dsDNA, one strand shown. The method in brief: as §1
For another assay, the target named is T8, SPIC (Homo sapiens, UniProt Q8N5J4 1-248).
T8 sequence: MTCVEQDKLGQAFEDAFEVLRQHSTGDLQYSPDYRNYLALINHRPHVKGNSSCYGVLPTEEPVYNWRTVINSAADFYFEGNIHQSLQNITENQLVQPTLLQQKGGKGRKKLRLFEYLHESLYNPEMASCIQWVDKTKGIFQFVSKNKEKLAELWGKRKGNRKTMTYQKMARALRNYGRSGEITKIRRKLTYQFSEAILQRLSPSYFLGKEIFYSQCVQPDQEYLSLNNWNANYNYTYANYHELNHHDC
The settings on record: protein: recombinant; tags: N-terminal GST; dsDNA, one strand shown. The method in brief: as §1

A further assay addresses ELF4 (Homo sapiens, UniProt Q99607 1-663). The settings on record: protein: recombinant; tags: N-terminal GST; dsDNA, one strand shown. The method in brief:
as §1

In the next assay the target is T9, ELK4 (Homo sapiens, UniProt P28324-2 1-405).
T9 sequence: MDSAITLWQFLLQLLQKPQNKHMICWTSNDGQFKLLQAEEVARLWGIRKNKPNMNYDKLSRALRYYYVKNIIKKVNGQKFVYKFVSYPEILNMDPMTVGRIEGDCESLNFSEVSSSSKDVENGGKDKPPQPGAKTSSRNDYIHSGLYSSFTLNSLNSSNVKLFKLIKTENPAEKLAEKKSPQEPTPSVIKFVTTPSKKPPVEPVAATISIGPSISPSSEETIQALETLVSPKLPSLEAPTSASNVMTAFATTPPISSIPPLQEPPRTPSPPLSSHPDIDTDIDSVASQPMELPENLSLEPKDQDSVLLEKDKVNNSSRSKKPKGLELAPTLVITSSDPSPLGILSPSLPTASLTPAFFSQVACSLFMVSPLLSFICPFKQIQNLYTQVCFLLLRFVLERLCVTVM
The settings on record: protein: recombinant; tags: N-terminal GST; dsDNA, one strand shown. The method in brief: as §1

For another assay, the target named is T10, ETV2 (Homo sapiens, UniProt O00321 1-342).
T10 sequence: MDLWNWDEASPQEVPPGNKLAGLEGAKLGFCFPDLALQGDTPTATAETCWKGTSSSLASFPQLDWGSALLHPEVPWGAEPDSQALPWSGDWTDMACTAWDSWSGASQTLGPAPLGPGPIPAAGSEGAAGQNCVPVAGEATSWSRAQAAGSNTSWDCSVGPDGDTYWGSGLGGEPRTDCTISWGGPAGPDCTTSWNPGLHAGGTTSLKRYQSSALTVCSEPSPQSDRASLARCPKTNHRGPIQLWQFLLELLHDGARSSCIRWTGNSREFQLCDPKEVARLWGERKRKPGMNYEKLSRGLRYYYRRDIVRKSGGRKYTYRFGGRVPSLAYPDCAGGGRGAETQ
Conditions: protein: recombinant; tags: N-terminal GST; dsDNA, one strand shown. A digest of the protocol: as §1

Another assay addresses T11, ELF3 (Homo sapiens, UniProt P78545 1-371).
T11 sequence: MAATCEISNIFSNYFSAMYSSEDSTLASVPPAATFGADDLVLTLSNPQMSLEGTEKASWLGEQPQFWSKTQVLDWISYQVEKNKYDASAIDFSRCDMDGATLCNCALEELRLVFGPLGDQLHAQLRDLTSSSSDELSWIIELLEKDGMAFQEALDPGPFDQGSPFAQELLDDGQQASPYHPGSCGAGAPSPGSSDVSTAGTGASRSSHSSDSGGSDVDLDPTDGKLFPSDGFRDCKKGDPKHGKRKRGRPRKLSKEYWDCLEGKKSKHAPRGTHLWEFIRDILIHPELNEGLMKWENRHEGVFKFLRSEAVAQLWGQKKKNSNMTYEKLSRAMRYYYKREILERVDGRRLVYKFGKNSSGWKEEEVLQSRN
The settings on record: protein: recombinant; tags: N-terminal GST; dsDNA, one strand shown. A digest of the protocol: as §1

In the next assay the target is CRX (Homo sapiens, UniProt O43186 1-299). Conditions: protein: recombinant; tags: N-terminal GST; dsDNA, one strand shown. A digest of the protocol: as §1
A further assay deals with ETV1 (Homo sapiens, UniProt P50549 1-477). The settings on record: protein: recombinant; tags: N-terminal GST; dsDNA, one strand shown. The method in brief: as §1
Chain of ETV1 (P50549 whole entry): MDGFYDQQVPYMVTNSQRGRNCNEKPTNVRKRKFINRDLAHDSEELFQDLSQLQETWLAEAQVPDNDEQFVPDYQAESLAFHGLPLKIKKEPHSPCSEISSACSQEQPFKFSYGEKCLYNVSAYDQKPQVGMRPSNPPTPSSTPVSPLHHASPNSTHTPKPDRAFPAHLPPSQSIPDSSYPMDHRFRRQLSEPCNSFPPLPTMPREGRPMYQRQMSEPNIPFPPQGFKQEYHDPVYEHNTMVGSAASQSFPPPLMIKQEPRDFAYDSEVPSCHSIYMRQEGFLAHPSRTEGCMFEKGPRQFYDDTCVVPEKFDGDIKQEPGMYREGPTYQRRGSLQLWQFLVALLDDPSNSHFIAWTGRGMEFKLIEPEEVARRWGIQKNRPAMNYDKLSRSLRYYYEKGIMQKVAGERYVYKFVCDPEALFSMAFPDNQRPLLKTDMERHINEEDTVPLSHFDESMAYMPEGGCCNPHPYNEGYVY

Chain of ELF1 (P32519 whole entry): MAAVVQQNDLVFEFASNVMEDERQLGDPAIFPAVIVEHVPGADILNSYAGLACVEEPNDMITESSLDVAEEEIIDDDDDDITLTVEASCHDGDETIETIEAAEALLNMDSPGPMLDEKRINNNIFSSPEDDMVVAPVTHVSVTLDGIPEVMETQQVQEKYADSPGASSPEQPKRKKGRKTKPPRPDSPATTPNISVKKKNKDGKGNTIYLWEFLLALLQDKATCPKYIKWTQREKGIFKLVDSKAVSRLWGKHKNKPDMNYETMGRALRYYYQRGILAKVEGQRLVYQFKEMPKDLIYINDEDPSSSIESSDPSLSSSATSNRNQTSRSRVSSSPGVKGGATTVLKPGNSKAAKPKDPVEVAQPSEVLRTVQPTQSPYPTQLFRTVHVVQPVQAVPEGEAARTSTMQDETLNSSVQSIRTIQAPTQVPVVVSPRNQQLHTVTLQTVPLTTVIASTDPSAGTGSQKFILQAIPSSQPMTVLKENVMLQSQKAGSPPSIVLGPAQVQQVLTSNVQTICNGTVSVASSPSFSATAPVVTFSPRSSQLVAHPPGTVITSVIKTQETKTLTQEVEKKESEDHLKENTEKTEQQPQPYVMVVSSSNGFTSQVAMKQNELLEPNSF
Chain of ETV5 (P41161 whole entry): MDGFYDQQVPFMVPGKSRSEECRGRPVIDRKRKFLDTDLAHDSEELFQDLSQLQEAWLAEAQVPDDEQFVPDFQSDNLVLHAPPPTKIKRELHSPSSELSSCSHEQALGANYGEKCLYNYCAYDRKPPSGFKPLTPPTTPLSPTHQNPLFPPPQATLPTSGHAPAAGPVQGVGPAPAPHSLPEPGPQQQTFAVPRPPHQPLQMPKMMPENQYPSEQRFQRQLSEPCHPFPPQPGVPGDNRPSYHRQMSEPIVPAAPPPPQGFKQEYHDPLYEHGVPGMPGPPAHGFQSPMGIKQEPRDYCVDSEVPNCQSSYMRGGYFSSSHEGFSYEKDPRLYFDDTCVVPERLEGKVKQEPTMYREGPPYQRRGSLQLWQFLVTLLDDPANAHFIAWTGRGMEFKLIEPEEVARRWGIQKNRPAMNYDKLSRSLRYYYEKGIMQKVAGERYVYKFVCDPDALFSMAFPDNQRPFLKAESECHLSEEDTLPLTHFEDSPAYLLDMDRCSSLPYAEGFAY
Chain of HSF1 (Q00613 whole entry): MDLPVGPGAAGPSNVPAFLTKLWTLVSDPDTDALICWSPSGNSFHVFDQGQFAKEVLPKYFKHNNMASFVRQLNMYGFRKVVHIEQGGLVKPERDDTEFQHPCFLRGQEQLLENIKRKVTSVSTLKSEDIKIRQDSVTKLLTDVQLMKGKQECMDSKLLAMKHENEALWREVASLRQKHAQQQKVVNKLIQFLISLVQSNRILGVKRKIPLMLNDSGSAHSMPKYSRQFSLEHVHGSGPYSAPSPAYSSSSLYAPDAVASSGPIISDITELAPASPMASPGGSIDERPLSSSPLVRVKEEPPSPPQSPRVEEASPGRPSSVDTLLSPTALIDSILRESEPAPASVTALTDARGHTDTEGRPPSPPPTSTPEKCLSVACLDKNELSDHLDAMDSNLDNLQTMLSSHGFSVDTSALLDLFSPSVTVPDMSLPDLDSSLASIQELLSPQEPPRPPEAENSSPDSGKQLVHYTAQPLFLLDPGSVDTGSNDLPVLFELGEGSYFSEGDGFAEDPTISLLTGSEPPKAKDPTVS
Chain of ELF4 (Q99607 whole entry): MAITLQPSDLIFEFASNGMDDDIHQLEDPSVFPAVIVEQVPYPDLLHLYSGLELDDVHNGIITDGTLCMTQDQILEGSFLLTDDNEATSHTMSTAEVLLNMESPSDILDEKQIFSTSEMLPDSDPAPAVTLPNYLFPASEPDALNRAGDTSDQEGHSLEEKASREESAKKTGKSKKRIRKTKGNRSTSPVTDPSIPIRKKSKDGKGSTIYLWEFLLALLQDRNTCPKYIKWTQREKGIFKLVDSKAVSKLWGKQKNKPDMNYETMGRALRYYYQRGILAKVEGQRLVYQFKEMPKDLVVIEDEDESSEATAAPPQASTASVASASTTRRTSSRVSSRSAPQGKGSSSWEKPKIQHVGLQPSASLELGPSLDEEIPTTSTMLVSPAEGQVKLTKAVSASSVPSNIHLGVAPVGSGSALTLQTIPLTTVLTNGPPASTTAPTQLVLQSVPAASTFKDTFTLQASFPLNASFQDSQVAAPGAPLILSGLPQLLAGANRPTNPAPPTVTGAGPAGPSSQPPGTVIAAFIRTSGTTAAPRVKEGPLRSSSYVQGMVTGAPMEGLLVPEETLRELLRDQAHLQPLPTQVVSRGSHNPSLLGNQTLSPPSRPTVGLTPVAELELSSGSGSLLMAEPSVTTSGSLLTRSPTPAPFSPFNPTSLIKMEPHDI
Chain of SPIB (Q01892 whole entry): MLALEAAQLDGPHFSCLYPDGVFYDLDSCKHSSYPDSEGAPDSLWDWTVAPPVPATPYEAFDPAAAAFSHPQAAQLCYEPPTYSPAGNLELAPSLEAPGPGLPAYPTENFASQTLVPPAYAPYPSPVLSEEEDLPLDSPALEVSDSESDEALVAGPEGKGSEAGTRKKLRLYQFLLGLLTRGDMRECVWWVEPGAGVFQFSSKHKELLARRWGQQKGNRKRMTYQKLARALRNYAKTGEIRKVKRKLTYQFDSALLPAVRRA
Chain of CRX (O43186 whole entry): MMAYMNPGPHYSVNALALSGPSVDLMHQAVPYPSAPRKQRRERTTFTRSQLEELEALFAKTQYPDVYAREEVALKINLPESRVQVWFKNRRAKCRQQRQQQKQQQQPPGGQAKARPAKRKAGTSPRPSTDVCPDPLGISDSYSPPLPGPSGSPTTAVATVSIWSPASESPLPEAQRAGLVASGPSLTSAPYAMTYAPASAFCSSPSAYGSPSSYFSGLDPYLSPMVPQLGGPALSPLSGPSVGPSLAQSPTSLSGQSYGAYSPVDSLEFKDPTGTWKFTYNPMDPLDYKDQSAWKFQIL

For the sequence TATCTA, the binding signal is 1.18 fold enrichment (6-mer frequency, TF over GST control) in the assay with FLI1; 1.23 fold enrichment (6-mer frequency, TF over GST control) in the assay with ELK1; 1.35 fold enrichment (6-mer frequency, TF over GST control) with GABPA; 1.18 fold enrichment (6-mer frequency, TF over GST control) with ERG; 1.18 fold enrichment (6-mer frequency, TF over GST control) with ELF1; 1.2 fold enrichment (6-mer frequency, TF over GST control) with EHF. In addition, the binding signal with SPI1 was 1.27 fold enrichment (6-mer frequency, TF over GST control); with SPIB, 1.28 fold enrichment (6-mer frequency, TF over GST control); in the assay with ELK3 it was 1.28 fold enrichment (6-mer frequency, TF over GST control); with FEV it was 1.19 fold enrichment (6-mer frequency, TF over GST control); in the assay with ETV5, 1.14 fold enrichment (6-mer frequency, TF over GST control); with HSF1 it was 1.66 fold enrichment (6-mer frequency, TF over GST control). Besides, the binding signal with SPIC is 1.19 fold enrichment (6-mer frequency, TF over GST control); in the assay with ELF4, 1.22 fold enrichment (6-mer frequency, TF over GST control); with ELK4, 1.2 fold enrichment (6-mer frequency, TF over GST control); with ETV2, 1.25 fold enrichment (6-mer frequency, TF over GST control); in the assay with ELF3 it was 1.34 fold enrichment (6-mer frequency, TF over GST control); in the assay with CRX it was 1.73 fold enrichment (6-mer frequency, TF over GST control). In addition, the binding signal with ETV1 is 1.14 fold enrichment (6-mer frequency, TF over GST control).
